Bioassay records from PubChem.
HT1080 IDH1KD tx = kills HT-1080 cells with IDH1 knockdown; HT-1080 IDH1 knockdown viability, ATP luminescence, 48 h; Potency, µM (titrated, usually from 46.1 µM), inactives show at the highest dose activity, negative = toxicity, most hits filed as cytotoxic; actives 2% (n = 360,000);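 note: 0% = DMSO wells and -100% = cell-free medium wells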
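CellTiter-Glo luminescence after 48 h compound exposure at 37 degrees C of IDH1-knockdown HT-1080 cells in 5% FBS RPMI. %Activity scaled between DMSO wells and cell-free media wells, with curves fitted and assigned curve classes.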
KB-3-1 cytotox = KB-3-1 parental cell cytotoxicity; actives 1.4% (n = 400,000); Potency, µM (series often up to 46.1 µM), most hits filed as cytotoxic; KB-3-1 viability, CellTiter-Glo ATP luminescence, 72 h; AID 1347075; note: % is set by controls: 0 for no effect and ±100 for the full control effect; nearly all actives have a fitted effect of over 60% in size
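Screening of KB-3-1 cells (DMEM, 10% FBS, phenol-red free) ran from lowest to highest compound concentration; after 72 h at 37 °C viability was read luminescently and curves fitted.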
KB-V1 cytotox = kills drug-selected multidrug resistant KB-V1 cells. AID 1347076. Potency, µM (top dose mostly 46.1 µM), hits mostly cytotoxic. actives 3.4% (n = 400,000). KB-V1 MDR cells viability, CellTiter-Glo, 72 h; note: % is set by controls: 0 for no effect and ±100 for the full control effect; nearly all actives have a fitted effect of over 60% in size
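Luminescent ATP read-out (CellTiter-Glo, 10 min) measures survival of drug-selected KB-V1 MDR cells after 72 h, 37 degrees C compound exposure. Medium: phenol-red-free DMEM, 10% FBS. Values from fitted concentration-response curves.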
HT1080-NT tox = kills 2HG-producing HT-1080-NT fibrosarcoma cells; actives 1.6% (n = 360,000); Potency, µM (highest dose often 46.1 µM), for the others: at the top dose activity, negative = less viability, most hits filed as cytotoxic; HT-1080-NT fibrosarcoma viability, CellTiter-Glo ATP luminescence, 48 h; AID 686970;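 note: NT is the 2HG producing partner of a matched IDH1 knockdown line; 0% = DMSO-treated cells and -100% = media-only wells without cells; nearly all actives have a fitted effect of over 55% in size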
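Luminescent CellTiter-Glo readout after 48 hours of compound exposure at 37 degrees C defined viability of HT-1080-NT cells. Activity was normalized to DMSO wells and cell-free media wells; concentration-response curves were fitted and assigned curve classes.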
SW480 rereplic = induces DNA re-replication in SW480 colon adenocarcinoma cells | SW480 DNA re-replication, Hoechst DNA content imaging, 48 h | Potency, µM (doses to about 46.1 µM), without a hit: top-dose re-replication activation, most hits filed as activators | actives 1.8% (n = 340,000) | AID 624297; note: % of control where 0% means no effect; nearly all actives have a fitted effect of over 55% in size
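Treated cells incubate 48 hr (37 C, 5% CO2), are stained 40 min with Hoechst, and nuclear fluorescence is enumerated; a rise in nuclei with high DNA signal marks re-replication.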
MCF10A rereplic = induces DNA re-replication in MCF 10a normal breast cells; AID 624296; MCF 10A DNA re-replication, Hoechst nuclear intensity, 48 h; actives 2.9% (n = 350,000); Potency, µM (series often up to 46.1 µM), inactives show top-dose activity, positive = re-replication, hits mostly activators; note: % of control where 0% means no effect; nearly all actives have a fitted effect of over 50% in size
An asterisk follows results filed as active; i = inactive; ? = inconclusive; / = no result shown. Rows were chosen to be rich in hits. Some 7.9% of all compounds tested hit in one or more screens of this group. Calls come from the whole dose curve; as a rule, active = well fitted curve in the direction sought with a large enough effect; inconclusive = small, poorly fitted or top-dose-only effect, or another doubt; inactive = no such curve, though single readings can be large; an effect the other way counts as inactive or inconclusive. Potency is the fitted concentration of half-maximal effect.

SMILES	HT1080 IDH1KD tx	KB-3-1 cytotox	KB-V1 cytotox	HT1080-NT tox	SW480 rereplic	MCF10A rereplic
c1ccc(CCN2CCN(c3ncnc4c3cnn4-c3ccccc3)CC2)cc1	-0.9%	?	i	1.6%	-6.5%	?
CC(C)(C)C1CCC(CN2C(Nc3ccccc3)=NC[C@@H]2Cc2ccccc2)CC1 (some centres not stated)	-25.0%	?	18.4µM*	-17.0%	?	4.3%
O=C(c1c(Cl)nc2sccn12)N1CCN(c2cccc(Cl)c2)CC1	3.26µM*	1.64µM*	?	?	2.91µM*	4.11µM*
CC(=O)Nc1ccc(CN(C)c2c(C)nc3ccc(C(=O)NC4CCN(Cc5ccccc5)CC4)cn23)cc1	?	i	i	?	/	/
O=C(CN1CCCc2ccccc21)Nc1cccc(S(=O)(=O)N2CCOCC2)c1	0.1%	i	i	0.0%	-1.2%	-0.6%
Cc1[nH]n(-c2ccccc2)c(=O)c1N=Nc1c(O)cc(S(=O)(=O)N(C)C)c2ccccc12	9.2µM*	?	i	?	5.8µM*	-37.6%
CCCCNC(=O)[C@@H]1CC=C[C@@H]2CCN(C3CCCCC3)C(=O)[C@@H]21	/	i	?	/	/	/
Cc1cccc(-n2c(-c3csc(C(C)C)c3)n[nH]c2=S)c1	11.1%	i	18.4µM*	-1.9%	-6.2%	0.9%
COC(=O)c1ccc(NC(=O)COc2ccccc2C(=O)Nc2ccccc2)cc1	/	i	i	/	/	/
COc1ccccc1N(C)S(=O)(=O)c1ccc(Cl)c(C(=O)OCc2c(C)noc2C)c1	-1.9%	i	i	0.1%	?	16.4µM*
CCOc1ccccc1OCC(=O)N/N=C(\C)Cc1ccc(OC)cc1	?	?	?	?	8.2µM*	?
CCCC1NC(=O)c2cccnc2-n2c1nc1cc(C)cc(C)c1c2=O (configuration not stated)	-9.4%	i	i	-1.5%	/	/
O=c1c(Cl)c(NCc2ccco2)cnn1C12CC3CC(CC(C3)C1)C2	0.7%	i	i	4.1%	-5.7%	?
COc1ccc2[nH]c(=O)c(CN(Cc3ccccc3OC)Cc3nnnn3CC3CCCO3)cc2c1 (configuration not stated)	-15.8%	i	?	3.6%	-1.4%	0.1%
Cc1ccccc1N1C(=O)C(Oc2ccc(Cl)cc2)C1CNC(C)(C)C (configuration not stated)	-10.3%	i	5.8µM*	-12.0%	?	11.9%
CCN(Cc1ccccc1)C(=O)Cn1c(=O)n(Cc2ccccc2)c(=O)c2c1c1cc(OC)ccc1n2C	/	i	i	/	/	/
CC(C)CN(CC(C)C)C(=S)Nc1ccc(Cl)cc1	?	i	i	-23.8%	10.2%	18.4µM*
C/C(=N/NC(=O)c1cc(O)c(O)c(O)c1)c1ccc([N+](=O)[O-])cc1	-0.2%	i	i	-12.9%	4.5%	0.7%
CC(C)Oc1cccc(C2CC(=O)Nc3cc4c(cc32)OCO4)c1 (configuration not stated)	/	3.66µM*	?	/	/	/
Cc1cc(Cl)c(S(=O)(=O)Nc2cc(S(=O)(=O)N3CCOCC3)ccc2F)cc1OCC(N)=O	-0.2%	i	i	2.5%	34.4%	0.651µM*
N#CC1=CC2CN(Cc3ccccc3)C1C1C(=O)N(c3ccccc3)C(=O)C21 (configuration not stated)	10.0%	i	i	11.6%	-0.6%	6.1%
O=C(c1ccccc1)c1cnc(Nc2ccccc2Cl)s1	-15.3%	i	13µM*	-3.1%	21.9%	?
O=C(c1ccc2c(c1)OCCO2)N1CCCCC1	5.6%	i	?	12.1%	-2.7%	-4.1%
Cc1cccn2c(=O)c(C=O)c(N3CCSCC3)nc12	-3.2%	i	i	-5.8%	5.8µM*	-0.5%
COc1ccc(OC)c(NC(=O)C2(C)CCN2Cc2cccc(OC)c2F)c1 (configuration not stated)	-45.8%	i	i	?	/	/
SMILES	HT1080 IDH1KD tx	KB-3-1 cytotox	KB-V1 cytotox	HT1080-NT tox	SW480 rereplic	MCF10A rereplic
CCOC(=O)C1=C(CSCC(=O)OC)NC(=O)NC1c1cc(C)ccc1C (configuration not stated)	-2.8%	i	i	3.9%	-11.3%	-6.7%
c1ccc(CN2CCC(Nc3nc(-c4cccnc4)nc4ccccc34)CC2)cc1	20.6µM*	?	?	?	?	?
CC[C@@H]1CCCCc2ccccc2[C@H](C(=O)C[C@H](O)CC(C)=O)OC1=O	15.1%	i	i	4.6%	6.2%	-6.1%
CCN(CC)CCCNc1nc2cc(OC)c(OC)cc2c2nc(-c3ccccc3)nn12	?	23.1µM*	16.4µM*	18.4µM*	?	?
Cn1nnc(-c2ccc(OCc3ccccc3F)cc2)n1	-13.1%	i	i	-3.5%	-6.7%	-0.4%
Cc1cc2c(cc1C)C(c1ccccc1OC(C)C)CC(=O)N2 (configuration not stated)	2.31µM*	5.8µM*	?	4.11µM*	5.17µM*	1.46µM*
CCc1cc2c(=O)c(-c3ccc4c(c3)OCCO4)coc2c(CN2CCCCC2C)c1O (configuration not stated)	?	?	i	-15.0%	?	?
Cc1ccc(S(=O)(=O)N2CCOCC2)cc1NC(=O)COC(=O)c1ccc(Br)o1	1.0%	i	i	-6.1%	-4.9%	-7.0%
COC(=O)c1cc(CSc2nnc(NC3CCCCC3)s2)oc1C	18.4µM*	?	20.6µM*	-4.5%	-0.8%	25.3%
